Experiment [1] addresses Galanin receptor type 2 (Homo sapiens) (UniProt O43603). Description: blockers of human galanin receptor 2 – cell-based, confirmation (AID 866; in the data active = inhibition above about 27%;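 note: cells stimulated with galanin at about its EC80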). The following applies: GALR2-expressing cells, antagonist mode, at 4 µM, hits give high values.
Experiment [2] in a line: nonspecific BLA reporter inhibition – CHO NFAT-bla cells, FRET readout, counter-screen for GALR2 antagonist project, confirmation (AID 867;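 active = inhibition above the mean inhibition across tested compounds plus 3 SD, cut at about 27% in these data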;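 note: 0% = 500 nM thapsigargin stimulated wells and 100% = unstimulated BSA only wells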). To be noted: beta-lactamase FRET, thapsigargin-stimulated, at 4.2 µM, hits give high values. For orientation: A counterscreen serves to expose hits that act by an unwanted route or on another target.
In experiment [3] the target is Sphingosine 1-phosphate receptor 4 (Homo sapiens) (UniProt O95977). Put plainly: blockers of human S1P4 signalling – cell-based, confirmation (AID 1524; in the data active = inhibition above about 30%). The following applies: S1P4-expressing cell line, antagonist mode, reporter read-out; at 4.98 µM; hits give high values.
Sphingosine 1-phosphate receptor 4 (Homo sapiens), sequence (O95977 whole entry, looked up): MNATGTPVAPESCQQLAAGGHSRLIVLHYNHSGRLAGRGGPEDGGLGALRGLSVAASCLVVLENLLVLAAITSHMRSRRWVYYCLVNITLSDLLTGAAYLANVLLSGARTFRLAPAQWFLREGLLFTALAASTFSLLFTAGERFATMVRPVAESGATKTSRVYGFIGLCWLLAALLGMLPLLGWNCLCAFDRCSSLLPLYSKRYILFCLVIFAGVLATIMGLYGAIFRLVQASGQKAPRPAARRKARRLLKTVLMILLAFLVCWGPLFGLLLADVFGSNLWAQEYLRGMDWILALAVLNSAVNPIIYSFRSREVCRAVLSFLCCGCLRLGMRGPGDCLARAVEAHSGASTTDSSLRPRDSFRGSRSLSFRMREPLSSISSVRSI
Experiment [4] concerns the target Neuropeptide Y receptor type 2 (Homo sapiens) (UniProt P49146). Description: human Y2 receptor positive modulation or activation – cell-based, confirmation (AID 1539; in the data active = activation above about 33%). To be noted: cell-based NPY-Y2 potentiator/agonist assay; at 3.6 µM; hits give high values.
The target of experiment [5] is Sphingosine 1-phosphate receptor 1 (Homo sapiens) (UniProt P21453). Put plainly: blockade of human S1P1 receptor – cell-based, counter-screen for S1P4 antagonist project (AID 1564; in the data active = inhibition above about 40%;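 note: receptor stimulated with S1P near its EC80; 0% = agonist stimulated wells and 100% = vehicle only wells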). To be noted: cell-based S1P1 antagonist counterscreen, at 4.98 µM, hits give high values.
Sphingosine 1-phosphate receptor 1 (Homo sapiens), sequence (P21453 whole entry, looked up): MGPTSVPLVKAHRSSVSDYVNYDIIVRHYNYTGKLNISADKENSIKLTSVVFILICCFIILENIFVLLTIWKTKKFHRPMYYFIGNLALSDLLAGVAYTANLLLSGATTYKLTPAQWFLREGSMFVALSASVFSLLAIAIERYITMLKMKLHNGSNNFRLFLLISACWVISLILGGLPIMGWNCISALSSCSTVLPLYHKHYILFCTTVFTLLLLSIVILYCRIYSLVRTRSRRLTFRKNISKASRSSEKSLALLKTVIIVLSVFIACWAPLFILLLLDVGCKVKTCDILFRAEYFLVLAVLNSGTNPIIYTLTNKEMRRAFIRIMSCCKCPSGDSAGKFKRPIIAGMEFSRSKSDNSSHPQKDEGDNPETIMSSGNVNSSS
Experiment [6] has as its target Neuropeptide Y receptor type 1 (Homo sapiens) (UniProt P25929). Description: human Y1 receptor positive modulation or activation – cell-based, fluorescence, counter-screen for NPY-Y2 potentiator project (AID 1651; in the data active = activation above about 45%;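 note: cells stimulated with submaximal NPY then isoproterenol with phosphodiesterase inhibitor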). The following applies: Y1 HEK293-CNG cells, membrane potential fluorescence; at 3.6 µM; hits give high values.
Experiment [7] has the same target. Description: human Y1 receptor agonism, CNGC membrane potential – cell-based, fluorescence, selectivity assay for NPY-Y2 potentiator project (AID 1702;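 active = activation above the mean of DMSO-only control wells plus 3 SD, cut at about 18% in these data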;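 note: cells stimulated with 1 µM isoproterenol plus the PDE inhibitor Ro 20-1724; 0% = isoproterenol with DMSO and no NPY and 100% = 40 nM NPY; Y1 agonists lower the membrane potential dye signal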). To be noted: HEK293 Y1-CNGC, at 3.6 µM, hits give high values.
Experiment [8] is described as follows: blockers of isoproterenol-driven CNG channel signal – cell-based, HEK293-CNG parental, membrane potential fluorescence, counter-screen for NPY-Y2 potentiator project (AID 1703;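 active = inhibition above the control-well mean plus 3 SD of those wells, cut at about 22% in these data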;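 note: 0% = DMSO with isoproterenol and 100% = DMSO without isoproterenol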). The following applies: isoproterenol cAMP, at 3.6 µM, hits give high values.
For experiment [9], the target named is Neuropeptide Y receptor type 2 (Homo sapiens) (UniProt P49146). Put plainly: agonism at human Y2 receptor without NPY – cell-based, fluorescence, counter-screen for NPY-Y2 potentiator project (AID 1710;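 active = activation above the mean of solvent-only control wells plus 3 SD, cut at about 10% in these data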;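 note: cells stimulated by isoproterenol with no NPY added so direct agonism is tested; 0% = DMSO with isoproterenol alone and 100% = NPY at EC100 plus isoproterenol; agonism lowers probe fluorescence through less cAMP and CNG channel opening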). To be noted: HEK293 Y2/CNGC cells, membrane potential fluorescence, agonist mode; at 3.6 µM; hits give high values.
Neuropeptide Y receptor type 2 (Homo sapiens), sequence (P49146 whole entry, looked up): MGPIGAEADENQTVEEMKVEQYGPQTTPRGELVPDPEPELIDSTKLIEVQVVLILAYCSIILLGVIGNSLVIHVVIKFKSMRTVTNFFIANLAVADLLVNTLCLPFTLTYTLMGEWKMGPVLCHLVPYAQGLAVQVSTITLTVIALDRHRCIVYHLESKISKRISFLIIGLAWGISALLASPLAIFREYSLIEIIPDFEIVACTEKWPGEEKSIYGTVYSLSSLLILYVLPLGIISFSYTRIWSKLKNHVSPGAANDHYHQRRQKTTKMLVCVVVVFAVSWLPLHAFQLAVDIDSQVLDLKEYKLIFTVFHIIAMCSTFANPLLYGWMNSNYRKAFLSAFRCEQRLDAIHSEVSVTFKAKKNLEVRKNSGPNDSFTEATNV
Experiment [10] is described as follows: suppression of KLF5 promoter-driven luciferase – DLD-1 cells, luminescence, confirmation (AID 1834;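 active = inhibition above a set limit taken from the earlier primary screen, cut at about 63% in these data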;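 note: 0% = DMSO wells and 100% = LY294002 at 200 µM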). To be noted: DLD-1 KLF5 promoter firefly luciferase reporter, at 4 µM, hits give high values. In general terms: Reporter assays use an easily measured gene product as a stand-in for the process of interest.
Experiment [11] in a line: IEC-6 intestinal cell killing – luminescence, triplicate, cytotoxicity control for KLF5 inhibitor project (AID 1905; in the data active = inhibition above about 23%;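 note: cells exposed to compounds for 48 hours before viability read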). To be noted: IEC-6 rat intestinal cells, viability luminescence; at 4 µM; hits give high values.
Experiment [12] deals with Oxytocin receptor (Homo sapiens) (UniProt P30559). Put plainly: oxytocin receptor activation, retest of hits – fluorescence, CHO-OTR cells, triplicate, confirmation (AID 434963;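 active = mean activation above about 20% derived from the earlier single-dose screen, limit read from the data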;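 note: peak over minimum fluorescence ratio per well during a 100 second FLIPR read; 0% = DMSO alone and 100% = oxytocin high control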). The following applies: Fluo-8 calcium fluorescence, agonist, at 3 µM, hits give high values.
Experiment [13] concerns the target Vasopressin V1a receptor (Homo sapiens) (UniProt P37288). Put plainly: activators of vasopressin V1R in CHO cells – cell-based, triplicate, fluorescence, counter-screen for OXTR agonist project (AID 434991;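 active = mean activation over triplicate exceeds the hit threshold set in the earlier primary screen, cut at about 20% in these data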;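 note: peak over basal fluorescence ratio within a 100 second read; 0% = DMSO alone and 100% = 3 nM vasopressin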). To be noted: Fluo-8 calcium fluorescence, at 3 µM, hits give high values.
The target of experiment [14] is Nuclear receptor coactivator 3 (Homo sapiens) (UniProt Q9Y6Q9). Put plainly: NCOA3 GAL4-fusion reporter inhibition – cell-based, luminescence, quadruplicate, confirmation (AID 588792;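 active = mean inhibition over 43.08%, the solvent-only control mean plus 3 SD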;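 note: 0% = DMSO treated cells and 100% = gossypol at 36 µM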). The following applies: HEK293 GAL4-SRC3 luciferase reporter, at 3.6 µM, hits give high values.
Nuclear receptor coactivator 3 (Homo sapiens), sequence (Q9Y6Q9 whole entry, looked up, the tested form may be a part): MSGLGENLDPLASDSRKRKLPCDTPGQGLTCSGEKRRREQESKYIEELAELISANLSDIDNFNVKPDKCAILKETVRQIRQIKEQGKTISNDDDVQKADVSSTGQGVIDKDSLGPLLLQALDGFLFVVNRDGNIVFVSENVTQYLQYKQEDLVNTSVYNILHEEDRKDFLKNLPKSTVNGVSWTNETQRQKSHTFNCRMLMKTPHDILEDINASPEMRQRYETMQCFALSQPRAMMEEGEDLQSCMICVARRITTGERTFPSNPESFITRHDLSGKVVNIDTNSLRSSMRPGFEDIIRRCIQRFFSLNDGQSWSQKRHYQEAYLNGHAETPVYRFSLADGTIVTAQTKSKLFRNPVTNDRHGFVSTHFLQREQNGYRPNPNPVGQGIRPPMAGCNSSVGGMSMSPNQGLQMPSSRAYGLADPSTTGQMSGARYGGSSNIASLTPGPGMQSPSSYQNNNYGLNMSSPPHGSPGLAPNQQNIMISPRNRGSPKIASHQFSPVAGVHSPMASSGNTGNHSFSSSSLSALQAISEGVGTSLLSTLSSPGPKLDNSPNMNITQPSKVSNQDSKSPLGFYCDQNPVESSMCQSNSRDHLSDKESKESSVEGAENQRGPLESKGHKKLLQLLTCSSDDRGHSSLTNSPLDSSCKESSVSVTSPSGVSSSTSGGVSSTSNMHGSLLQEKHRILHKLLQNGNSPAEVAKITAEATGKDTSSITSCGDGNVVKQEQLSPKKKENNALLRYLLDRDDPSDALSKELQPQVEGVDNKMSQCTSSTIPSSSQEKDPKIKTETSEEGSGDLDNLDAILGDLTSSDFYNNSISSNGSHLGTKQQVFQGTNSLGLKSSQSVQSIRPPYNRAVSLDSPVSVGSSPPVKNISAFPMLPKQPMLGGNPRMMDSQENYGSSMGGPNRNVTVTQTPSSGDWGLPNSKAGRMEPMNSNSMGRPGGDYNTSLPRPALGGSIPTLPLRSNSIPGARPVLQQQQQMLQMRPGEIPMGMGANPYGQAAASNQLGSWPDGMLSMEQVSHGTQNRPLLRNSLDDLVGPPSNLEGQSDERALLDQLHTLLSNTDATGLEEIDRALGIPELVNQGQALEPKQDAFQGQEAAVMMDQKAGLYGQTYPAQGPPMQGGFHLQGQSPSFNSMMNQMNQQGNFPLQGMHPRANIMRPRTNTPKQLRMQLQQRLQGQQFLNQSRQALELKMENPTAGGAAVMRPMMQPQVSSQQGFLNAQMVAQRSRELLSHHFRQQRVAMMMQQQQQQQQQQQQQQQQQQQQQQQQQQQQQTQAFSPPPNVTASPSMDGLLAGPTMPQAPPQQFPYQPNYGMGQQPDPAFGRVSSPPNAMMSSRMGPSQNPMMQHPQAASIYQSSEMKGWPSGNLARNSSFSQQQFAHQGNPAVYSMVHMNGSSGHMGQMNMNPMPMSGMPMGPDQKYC
Experiment [15] relates to transactivating tegument protein VP16 (Human herpesvirus 1), Gal4-VP16 luciferase reporter. Description: repression of VP16-driven luciferase reporter – cell-based, luminescence, high throughput, counter-screen for SRC3 inhibitor project (AID 588794; in the data active = inhibition above about 30%). To be noted: mammalian cells, at 3.6 µM, hits give high values.
Experiment [16] addresses Nuclear receptor coactivator 1 (Homo sapiens) (UniProt Q15788). Description: NCOA1 GAL4-fusion reporter inhibition – cell-based, luminescence, quadruplicate, confirmation (AID 588820;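 active = mean inhibition above 46.68%, the untreated control wells mean plus 3 SD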;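 note: 0% = DMSO wells and 100% = gossypol 36 µM treated wells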). The following applies: HEK293 GAL4-SRC1 luciferase reporter, at 3.6 µM, hits give high values.
A short description of experiment [17]: repression of VP16-driven luciferase reporter – cell-based, luminescence, high throughput, counter-screen for SRC1 inhibitor project (AID 588824; in the data active = inhibition above about 25%). To be noted: cell-based VP16 transactivation luciferase luminescence; at 3.6 µM; hits give high values.
In experiment [18] the target is Photoreceptor-specific nuclear receptor (Homo sapiens) (UniProt Q9Y5X4). Description: retest of NR2E3-NCOR disrupting agonists – cell-based, luminescence, CHO-S two-hybrid, confirmation (AID 624378;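 active = average inhibition above a cutoff equal to the mean inhibition of all tested compounds plus one SD, cut at about 70% in these data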;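 note: 0% = DMSO in NR2E3 cells and 100% = DMSO in cells lacking NR2E3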). The following applies: CHO-S mammalian two-hybrid NR2E3-NCOR, luciferase luminescence; at 3.98 µM; hits give high values.
Experiment [19] in a line: nonselective effects on VP16 transactivation – cell-based, luminescence, CHO-S, high throughput, counter-screen for NR2E3 agonist project, confirmation (AID 624379;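 active = mean inhibition above a cutoff equal to the average over all tested compounds plus one standard deviation, cut at about 70% in these data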;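 note: 0% = DMSO with VP16-transfected cells and 100% = DMSO with cells lacking VP16; higher means less reporter light so more repression of VP16 activity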). To be noted: CHO-S GAL4-VP16 luciferase reporter, at 3.98 µM, hits give high values.
The nature of experiment [20]: StAR promoter reporter inhibitors, counter-screen for LRH-1 inverse agonist project, cell-based, luminescence, high throughput (AID 651611; in the data active = inhibition above about 28%). The following applies: StAR promoter luciferase reporter counterscreen, at 3.6 µM, hits give high values.
The target in experiment [21] is Nuclear receptor subfamily 5 group A member 2 (Homo sapiens) (UniProt O00482). Put plainly: NR5A2 activity suppression in reporter cells – cell-based, luminescence, confirmation (AID 651613; in the data active = inhibition above about 42%;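 note: HEK293T cells co-transfected with LRH-1 and StAR promoter luciferase reporter; 0% = vehicle wells and 100% = parental cells lacking receptor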). The following applies: cell-based LRH-1 luciferase reporter, inverse agonism; at 3.6 µM; hits give high values.
The target of experiment [22] is Steroidogenic factor 1 (Homo sapiens) (UniProt Q13285). Description: inverse agonism at SF1 nuclear receptor – cell-based, luminescence, high throughput, counter-screen for LRH-1 inverse agonist project (AID 651614; in the data active = inhibition above about 44%;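 note: cells cotransfected with StAR promoter reporter and SF1 expression vector; 0% = vehicle on cells with receptor and 100% = vehicle on cells lacking receptor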). To be noted: cell-based SF1 luciferase reporter, at 3.6 µM, hits give high values.
Steroidogenic factor 1 (Homo sapiens), sequence (Q13285 whole entry, looked up, the tested form may be a part): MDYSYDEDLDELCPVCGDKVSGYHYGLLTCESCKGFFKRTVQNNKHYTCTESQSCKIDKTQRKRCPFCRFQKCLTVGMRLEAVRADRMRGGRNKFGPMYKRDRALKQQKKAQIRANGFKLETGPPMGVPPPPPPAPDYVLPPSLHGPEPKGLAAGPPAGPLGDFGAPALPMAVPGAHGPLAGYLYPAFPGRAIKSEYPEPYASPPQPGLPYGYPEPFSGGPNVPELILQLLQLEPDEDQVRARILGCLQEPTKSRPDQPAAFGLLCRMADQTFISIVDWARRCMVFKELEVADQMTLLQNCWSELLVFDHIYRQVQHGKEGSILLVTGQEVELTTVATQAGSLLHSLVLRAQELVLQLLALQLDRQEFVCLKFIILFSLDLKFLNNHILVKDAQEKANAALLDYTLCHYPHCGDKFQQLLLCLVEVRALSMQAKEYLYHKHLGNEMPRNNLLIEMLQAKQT
Experiment [23] in a line: compounds suppressing VP16-driven luciferase signal – cell-based, luminescence, high throughput, counter-screen for LRH-1 inverse agonist project (AID 651615; in the data active = inhibition above about 33%). The following applies: Gal4-VP16 luciferase reporter cells, at 3.6 µM, hits give high values.
The nature of experiment [24]: reduced OD of V66 E. coli with T4 gene 2 phage – absorbance, RecBCD inhibitor project, confirmation (AID 651982;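 active = mean inhibition over triplicates exceeding the hit threshold derived in the original primary screen, cut at about 11% in these data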). The following applies: E. coli V66 + T4 2- phage, growth OD; at 11.9 µM; hits give high values.
Experiment [25] is described as follows: bacterial growth inhibition – absorbance, high throughput, counter-screen for RecBCD inhibitor project (AID 651983; in the data active = inhibition above about 20%;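 note: E. coli strain V66 grown with compound alone and no phage infection; 0% = bacteria with DMSO vehicle only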). The following applies: E. coli viability, absorbance (OD) growth; at 11.9 µM; hits give high values.
A short description of experiment [26]: reduced optical density, T4-challenged addAB+ bacteria – absorbance, E. coli V3065, T4 phage, counter-screen for RecBCD inhibitor project, confirmation (AID 651984;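 active = mean inhibition above the solvent-only control wells' mean plus 3 SD, cut at about 22% in these data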;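 note: higher means less bacterial growth from phage killing when AddAB is blocked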). To be noted: E. coli expressing H. pylori AddAB + T4 phage, OD growth; at 11.9 µM; hits give high values; gene 2 mutant T4, recBCD-deleted host.
Experiment [27] can be described thus: VP16-driven transactivation reporter suppression – cell-based, luminescence, HEK293, counter-screen for COUP-TFII antagonist project (AID 687007; in the data active = inhibition above about 13%). To be noted: HEK293 Gal4-VP16 luciferase reporter, at 8.5 µM, hits give high values.
In experiment [28] the target is COUP transcription factor 2 (Homo sapiens) (UniProt P24468). Put plainly: retest of COUP-TFII reporter suppressors – cell-based, luciferase reporter, HEK293, triplicate, confirmation (AID 687008;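 active = mean inhibition over three repeats above a set limit taken from the earlier primary screen, cut at about 38% in these data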;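 note: 100% = cells given the luciferase reporter alone without the COUP-TF2 vector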). To be noted: HEK293 NGFI-A luciferase reporter, luminescence; at 8.5 µM; hits give high values.
Experiment [29] addresses Peroxisome proliferator-activated receptor gamma (Homo sapiens) (UniProt P37231). Description: retested PPARg-SRC-2 recruitment enhancers – biochemical, HTS, confirmation (AID 1297; in the data active = activation above about 22%;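 note: 0% = vehicle alone and 100% = reference agonist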). To be noted: biochemical SRC-2 recruitment by PPARgamma; at 8 µM; hits give high values.
For experiment [30] the target is unchanged. Description: retest of SRC-1 recruitment enhancers for PPARgamma – biochemical, confirmation (AID 1300).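 Note: 0% = vehicle wells and 100% = reference agonist.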 To be noted: PPARgamma–SRC-1 coactivator recruitment biochemical assay; at 8 µM; hits give high values.
Experiment [31] concerns the target Peroxisome proliferator-activated receptor gamma (Homo sapiens) + Nuclear receptor coactivator 3 (Homo sapiens) (UniProt P37231+Q9Y6Q9). Description: agonists promoting SRC-3 binding to PPARgamma – biochemical, confirmation (AID 1301; in the data active = activation above about 24%;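 note: 0% = vehicle wells and 100% = reference agonist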). To be noted: biochemical PPARgamma-SRC-3 coactivator recruitment, agonist mode; at 8 µM; hits give high values.
Experiment [32] has as its target Oxysterols receptor LXR-beta (Homo sapiens) (UniProt P55055). Put plainly: nonspecific reporter activation via LXR – cell-based, luminescence, HEK293, H. contortus campaign, counter-screen for hcDAF-12 agonist project, confirmation (AID 743027;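 active = mean percent activation of the reporter above a cutoff set as the average over tested compounds plus their standard deviation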). To be noted: HEK293 Gal4-LXR tk-luc reporter, 24 h, at 6.8 µM, hits give high values, normalized: DMSO 0%, positive control 100%.

Experiment [33] concerns Nuclear hormone receptor DAF-12 (Haemonchus contortus). Put plainly: hcDAF-12 luciferase reporter activation, retest – cell-based, luminescence, HEK293, lit1-tk-luc, triplicate, confirmation (AID 743032;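 active = mean activation across triplicate tests above the threshold derived from the earlier primary screen, cut at about 5.5% in these data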;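 note: 0% = DMSO only wells and 100% = 3 µM Δ7-dafachronic acid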). To be noted: HEK293 hcDAF-12 lit1-tk-luc reporter, at 6.8 µM, hits give high values, % of Δ7-dafachronic acid response.

A number with no mark means an inactive call. Some of the results follow. Active and inactive are the calls of the source. Cut-off read from the data, not from the text of the source, unless noted: active = activation above about 20%; inactive = the rest.

Peroxisome proliferator-activated receptor gamma (Homo sapiens) + Nuclear receptor coactivator 3 (Homo sapiens), sequence (P37231 whole entry, looked up, the tested form may be a part): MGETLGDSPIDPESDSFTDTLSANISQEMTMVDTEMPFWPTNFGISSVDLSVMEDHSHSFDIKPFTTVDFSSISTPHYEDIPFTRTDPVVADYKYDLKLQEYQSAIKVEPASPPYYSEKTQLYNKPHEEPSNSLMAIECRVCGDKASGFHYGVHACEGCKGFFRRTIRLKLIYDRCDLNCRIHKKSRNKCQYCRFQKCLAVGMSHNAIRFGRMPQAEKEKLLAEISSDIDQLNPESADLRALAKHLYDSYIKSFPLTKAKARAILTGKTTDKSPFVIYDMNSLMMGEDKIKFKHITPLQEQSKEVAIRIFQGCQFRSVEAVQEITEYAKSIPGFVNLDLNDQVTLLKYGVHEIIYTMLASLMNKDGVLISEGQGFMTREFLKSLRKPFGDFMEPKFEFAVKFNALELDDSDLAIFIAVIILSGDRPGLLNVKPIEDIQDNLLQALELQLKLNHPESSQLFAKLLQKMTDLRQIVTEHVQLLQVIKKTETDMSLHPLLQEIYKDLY
Peroxisome proliferator-activated receptor gamma (Homo sapiens) + Nuclear receptor coactivator 3 (Homo sapiens), sequence (Q9Y6Q9 whole entry, looked up, the tested form may be a part): as the sequence (Q9Y6Q9 whole entry, looked up, the tested form may be a part) above
Peroxisome proliferator-activated receptor gamma (Homo sapiens), sequence (P37231 whole entry, looked up): as the sequence (P37231 whole entry, looked up, the tested form may be a part) above
Neuropeptide Y receptor type 1 (Homo sapiens), sequence (P25929 whole entry, looked up): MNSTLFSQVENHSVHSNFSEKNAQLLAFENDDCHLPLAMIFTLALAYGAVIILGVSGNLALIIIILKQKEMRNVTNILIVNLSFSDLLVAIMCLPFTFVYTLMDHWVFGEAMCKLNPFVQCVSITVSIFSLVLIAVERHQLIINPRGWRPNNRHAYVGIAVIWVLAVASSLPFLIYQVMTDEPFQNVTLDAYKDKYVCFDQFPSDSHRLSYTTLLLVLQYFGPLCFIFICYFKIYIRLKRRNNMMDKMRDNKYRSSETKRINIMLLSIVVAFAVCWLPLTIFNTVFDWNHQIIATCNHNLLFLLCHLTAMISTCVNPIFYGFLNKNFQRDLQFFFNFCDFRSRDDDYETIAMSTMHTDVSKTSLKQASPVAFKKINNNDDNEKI
Galanin receptor type 2 (Homo sapiens), sequence (O43603 whole entry, looked up): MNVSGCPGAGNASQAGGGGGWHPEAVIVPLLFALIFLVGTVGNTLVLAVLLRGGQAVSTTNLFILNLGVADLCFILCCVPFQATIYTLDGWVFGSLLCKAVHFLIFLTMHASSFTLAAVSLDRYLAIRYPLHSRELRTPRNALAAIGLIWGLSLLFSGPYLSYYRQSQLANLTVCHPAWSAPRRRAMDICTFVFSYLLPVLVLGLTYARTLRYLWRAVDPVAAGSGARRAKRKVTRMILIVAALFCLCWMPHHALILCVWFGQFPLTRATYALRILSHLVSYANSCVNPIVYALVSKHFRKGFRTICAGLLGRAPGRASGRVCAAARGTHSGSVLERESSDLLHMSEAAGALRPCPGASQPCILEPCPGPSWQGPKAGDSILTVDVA

In the case of `O=C(NC(Nc1nc2ccc([N+](=O)[O-])cc2s1)(C(F)(F)F)C(F)(F)F)c1ccccc1`, the inhibition – broadly, the drop in the measured response relative to a control, in per cent – is 99.4% (active) in [1]; 69.4% (active) in [2]; 64.5% (active) in experiment [3]; 26.4% in experiment [5]; -2.45% in [8]; 83.7% (active) in experiment [10]. The inhibition is 90.4% (active) in [11]; 69.1% (active) in experiment [14]; 84.5% (active) in experiment [15]; 38.7% in experiment [16]; 84.3% (active) in experiment [17]; 98.5% (active) in experiment [18]. In addition, the inhibition in experiment [19] was 93.3% (active); in [20], 82.9% (active); in [21], 105% (active); in [22], 93.3% (active); in [23], 86.8% (active); in experiment [24], 8%. The inhibition in experiment [25] is 10.7%; in experiment [26], 11.3%; in experiment [27], 6.94%; in experiment [28], 65.9% (active). The activation was 30.6% in experiment [4]; -2.54% in [6]; -9.19% in experiment [7]; 22.1% (active) in [9]; 13% in experiment [12]; 8.96% in experiment [13].
Turning to `COc1ccc(/C(O)=C2/C(=O)C(=O)N(c3nc(C)c(C)s3)C2c2ccco2)cc1` (stereo not given), the activation is 21.9% (active) in experiment [29], 17.5% in experiment [30] and 16.1% in experiment [31].
For the compound `Cc1nc(-c2ccccc2)sc1-c1nc(-c2ccccc2)ncc1S(=O)(=O)c1ccccc1`, the activation was 48.5% (active) in experiment [29], 29.3% (active) in experiment [30] and 22.7% in experiment [31].
For the compound `COc1ccc(-c2csc(NC3OC(=O)c4ccccc43)n2)cc1` (stereo not given), the figures for the inhibition in experiment [3] and in [5] were 19.3% and -6.85%, respectively.
For the compound `CCc1c(-c2ccccc2)nc(N)c(C#N)c1-c1cccs1`, the figures for the activation in experiment [29], in [30] and in [31] were 11.1%, 13.3% and 8.84%, respectively.
In the case of `Cc1cc(N2C(=O)C(=O)/C(=C(/O)c3ccc(Cl)cc3)C2c2cccc(Br)c2)no1` (stereo not given), the results for the activation in experiment [29], in experiment [30] and in experiment [31] were 28.1% (active), 18.8% and 14%, respectively.
With `CC(=O)n1c(C=Nc2ccccc2)c(O)c2ccccc21`, the activation is 2.33% in [29]; 0.42% in [30]; 5.23% in experiment [31]; 0.1% in experiment [32]; 4.63% in experiment [33].
For `O=C(O)Cc1sc(-c2ccccc2)nc1-c1cccs1`, the activation is 42.6% (active) in experiment [29], 34.7% (active) in experiment [30] and 32.9% (active) in [31].

Values taken from PubChem BioAssay.
